Assay [1] in a line: antimalarial activity against Dd2 strain (AID 2302;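 active = growth inhibition above 50% at the single 2 µM test dose, taken to imply half-maximal potency below 2 µM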;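 also: 0% = DMSO untreated growth and 100% = chloroquine plus artemisinin killed control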). The settings on record: P. falciparum Dd2 in RBCs, LDH growth readout, 72 h; at 2 µM; hits give high values.
A short description of assay [2]: HepG2 cytotoxicity, primary screen, cytotoxicity control for P. falciparum antimalarial project, cell-based, ATP luminescence (AID 2303;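 active = inhibition above 50%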;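 also: 0% = DMSO wells and 100% = digitonin-killed cells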). The settings on record: HepG2 viability, 24-48 h, at 10 µM, hits give high values.
For assay [3], the target named is L-lactate dehydrogenase (Plasmodium falciparum (isolate CDC / Honduras)) (UniProt Q27743). The assay can be described thus: PfLDH activity inhibition – cell lysate, 3D7 strain, counter-screen for P. falciparum growth inhibition project (AID 2304).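 Also: 0% = vehicle and 100% = reference inhibitor.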 To be noted: P. falciparum 3D7 crude extract, LDH APAD/NBT absorbance; at 2 µM; hits give high values.
Assay [4] in a line: inhibition of 3D7 malaria parasite growth – strain 3D7 (AID 2306).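 Also: 0% = DMSO wells and 100% = chloroquine plus artemisinin control wells.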 To be noted: P. falciparum 3D7 erythrocytic growth, LDH absorbance, 72 h; at 2 µM; hits give high values.
In assay [5] the target is Calcium-dependent protein kinase 1 (Plasmodium falciparum (isolate 3D7)) (UniProt P62344). The assay can be described thus: PfCDPK1 kinase inhibitors, biochemical, TCAMS library (AID 1159585; cut-off not given, nearly all actives have IC50 up to about 0.98 µM;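 also: inhibitors leave more ATP so luminescence rises with inhibition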). To be noted: recombinant PfCDPK1, Kinase-Glo ATP depletion luminescence. In general terms: Kinase-Glo reads ATP consumption through a luciferase reaction.
Assay [6] addresses Plasmodium falciparum protein kinase 6 (PK6, PF3D7_1337100) (UniProt Q8IDW1). Nature of the assay: PfPK6 kinase inhibitors, biochemical, TCAMS library (AID 1159586). The settings on record: recombinant PfPK6, Kinase-Glo ATP depletion luminescence.
Assay [7] addresses Protein kinase 7 (PK7), Plasmodium falciparum 3D7 (PF3D7_0213400) (UniProt Q7YTF7). Nature of the assay: inhibition of Plasmodium PK7 catalytic activity – biochemical, TCAMS antimalarial set, Kinase-Glo luminescence (AID 1159587). The settings on record: recombinant PfPK7, Kinase-Glo ATP depletion luminescence.
The target of assay [8] is Calcium-dependent protein kinase 4 (Plasmodium falciparum (isolate 3D7)) (UniProt Q8IBS5). Nature of the assay: PfCDPK4 kinase inhibitors, biochemical, TCAMS library (AID 1159588; cut-off not given, nearly all actives have IC50 up to about 0.91 µM). The settings on record: recombinant PfCDPK4, Kinase-Glo ATP depletion luminescence.

A word on the inhibition: it is the relative decrease from the control value, in per cent.

The structures appear in SMILES notation. Values without a mark were called inactive. For part of these data: Potency and affinity values are given separately. Active and inactive are the calls of the source. Unless noted, no rule for the calls is given here.

Sequence of Protein kinase 7 (PK7), Plasmodium falciparum 3D7 (PF3D7_0213400) (Q7YTF7 1-343): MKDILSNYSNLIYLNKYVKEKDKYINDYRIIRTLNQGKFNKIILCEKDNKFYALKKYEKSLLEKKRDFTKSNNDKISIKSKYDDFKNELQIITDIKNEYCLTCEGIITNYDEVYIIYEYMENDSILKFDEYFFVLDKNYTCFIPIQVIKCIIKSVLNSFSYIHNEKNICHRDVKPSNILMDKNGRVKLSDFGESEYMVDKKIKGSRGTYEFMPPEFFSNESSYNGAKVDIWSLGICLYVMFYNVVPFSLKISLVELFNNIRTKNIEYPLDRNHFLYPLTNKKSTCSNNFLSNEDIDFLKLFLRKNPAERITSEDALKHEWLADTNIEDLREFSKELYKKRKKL
Sequence of Calcium-dependent protein kinase 4 (Plasmodium falciparum (isolate 3D7)) (Q8IBS5 whole entry, looked up): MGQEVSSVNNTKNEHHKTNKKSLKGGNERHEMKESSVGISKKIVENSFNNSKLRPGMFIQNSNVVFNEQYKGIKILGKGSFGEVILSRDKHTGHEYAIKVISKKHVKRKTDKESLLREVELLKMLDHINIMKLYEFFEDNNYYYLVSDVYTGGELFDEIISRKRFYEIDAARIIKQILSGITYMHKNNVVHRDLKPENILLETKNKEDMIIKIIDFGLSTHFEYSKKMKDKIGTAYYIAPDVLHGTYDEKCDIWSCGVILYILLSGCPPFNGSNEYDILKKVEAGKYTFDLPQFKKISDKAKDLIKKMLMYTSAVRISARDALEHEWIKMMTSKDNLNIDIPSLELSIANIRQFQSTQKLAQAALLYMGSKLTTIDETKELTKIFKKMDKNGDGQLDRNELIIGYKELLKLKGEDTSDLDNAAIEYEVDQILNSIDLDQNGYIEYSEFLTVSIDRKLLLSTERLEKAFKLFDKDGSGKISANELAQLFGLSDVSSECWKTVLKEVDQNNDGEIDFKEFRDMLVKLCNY
Sequence of L-lactate dehydrogenase (Plasmodium falciparum (isolate CDC / Honduras)) (Q27743 whole entry, looked up): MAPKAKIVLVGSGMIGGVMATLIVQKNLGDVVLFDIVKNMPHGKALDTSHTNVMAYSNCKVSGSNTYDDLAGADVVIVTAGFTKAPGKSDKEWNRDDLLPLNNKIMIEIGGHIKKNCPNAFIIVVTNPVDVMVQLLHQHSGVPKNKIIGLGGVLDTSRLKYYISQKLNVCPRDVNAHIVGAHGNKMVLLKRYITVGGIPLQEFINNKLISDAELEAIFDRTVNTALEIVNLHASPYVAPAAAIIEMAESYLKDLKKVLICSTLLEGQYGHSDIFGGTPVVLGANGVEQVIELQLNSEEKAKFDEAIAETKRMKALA
Sequence of Calcium-dependent protein kinase 1 (Plasmodium falciparum (isolate 3D7)) (P62344 whole entry, looked up): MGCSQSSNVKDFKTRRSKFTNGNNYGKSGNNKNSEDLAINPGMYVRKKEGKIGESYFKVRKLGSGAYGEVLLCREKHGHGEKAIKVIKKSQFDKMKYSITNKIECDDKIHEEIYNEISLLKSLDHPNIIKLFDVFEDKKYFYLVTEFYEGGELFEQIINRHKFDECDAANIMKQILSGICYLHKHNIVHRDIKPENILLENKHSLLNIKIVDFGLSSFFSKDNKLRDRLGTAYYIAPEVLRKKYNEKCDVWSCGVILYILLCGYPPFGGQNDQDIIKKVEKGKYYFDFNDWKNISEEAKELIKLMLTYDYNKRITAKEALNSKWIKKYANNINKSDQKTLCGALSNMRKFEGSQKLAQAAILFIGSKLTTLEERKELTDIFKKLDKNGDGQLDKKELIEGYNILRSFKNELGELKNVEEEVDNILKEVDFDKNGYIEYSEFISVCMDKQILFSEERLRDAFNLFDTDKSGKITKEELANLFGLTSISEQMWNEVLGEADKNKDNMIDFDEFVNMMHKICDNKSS
Sequence of Plasmodium falciparum protein kinase 6 (PK6, PF3D7_1337100) (Q8IDW1 1-305): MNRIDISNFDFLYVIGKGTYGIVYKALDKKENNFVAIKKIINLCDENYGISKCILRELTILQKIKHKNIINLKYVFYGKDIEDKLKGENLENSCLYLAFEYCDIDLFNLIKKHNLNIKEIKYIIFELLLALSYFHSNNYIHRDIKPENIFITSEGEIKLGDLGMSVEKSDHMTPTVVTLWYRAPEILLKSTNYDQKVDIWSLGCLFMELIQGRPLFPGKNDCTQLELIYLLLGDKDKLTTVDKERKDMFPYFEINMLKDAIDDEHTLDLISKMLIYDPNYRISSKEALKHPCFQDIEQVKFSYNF

Regarding `CCOC(=O)c1ccc(OCCOc2ccccc2)cc1`, the growth inhibition is -3% in assay [1] and 99% (active) in assay [4]. Also, the inhibition in assay [2] was 63% (active); in assay [3], -1%. Further, the result in assay [5], in assay [6], in assay [7] and in assay [8] was inactive.
In the case of `O=C1CCCN1CCCNCc1ccc(-c2cccc(-c3nc4ccc(C(F)(F)F)cc4[nH]3)c2)cc1`, the growth inhibition in assay [1] is 98% (active); in assay [4], 100% (active). The results for the inhibition in assay [2] and in assay [3] were 14% and 2%, respectively. Moreover, the result in assay [5], in assay [6], in assay [7] and in assay [8] was inactive.
For the compound `CCC(C)(C)c1ccc(S(=O)(=O)Nc2ccc(Cl)c(OCCN3CCCCC3)c2)cc1`, the growth inhibition in assay [1] is 93% (active); in assay [4] it was 88% (active). In addition, the inhibition in assay [2] was 100% (active); in assay [3] it was 0%. Besides, the outcome in assay [5], in assay [6], in assay [7] and in assay [8] was inactive.
Regarding `CC(=O)c1ccc(S(=O)(=O)N2CCC(C(=O)Nc3ccccc3N3CCCC3)CC2)cc1`, the growth inhibition in assay [1] is 99% (active); in assay [4], 95% (active). Also, the figures for the inhibition in assay [2] and in assay [3] were -3% and -8%, respectively. Moreover, the outcome in assay [5], in assay [6], in assay [7] and in assay [8] was inactive.
As to `COc1ccc2nccc([C@@H](O)CN3CCC(NCc4cc5cc(C)ccc5s4)CC3)c2c1`, the growth inhibition in assay [1] is 74% (active); in assay [4] it was 92% (active). The inhibition in assay [2] was 13%; in assay [3], 3%. The outcome in assay [5], in assay [6], in assay [7] and in assay [8] was inactive.
`Cc1[nH]cnc1-c1cccc(NC(=O)c2cc3ccccc3s2)c1`: the figures for the growth inhibition in assay [1] and in assay [4] were 48% and 99% (active), respectively. Moreover, the inhibition in assay [2] is 5%; in assay [3] it was -5%. In addition, the result in assay [5], in assay [6], in assay [7] and in assay [8] was inactive.
Take `CC(=NN=C(N)N)c1ccc2ccc3ccccc3c2c1`: the growth inhibition in assay [1] is 23%; in assay [4], 97% (active). Also, the inhibition in assay [2] was 14%; in assay [3], -7%. In addition, the outcome in assay [5], in assay [6], in assay [7] and in assay [8] was inactive.
Take `CN(CCN)Cc1cccc(-c2ccc(-c3nc4ccc(C(F)(F)F)cc4[nH]3)s2)c1`: the growth inhibition was 92% (active) in assay [1] and 100% (active) in assay [4]. For the same compound, the inhibition in assay [2] was 27%; in assay [3], 5%. Also, the outcome in assay [5], in assay [6], in assay [7] and in assay [8] was inactive.
As for `COCCNCc1ccc(-c2ccccc2CNC2CCN(Cc3ccccc3)CC2)cc1`, the growth inhibition in assay [1] was 28%; in assay [4], 97% (active). Besides, the inhibition was 17% in assay [2] and -1% in assay [3]. The outcome in assay [5], in assay [6], in assay [7] and in assay [8] was inactive.
Take `CCc1cn2c3c(cc(C(=O)N[C@@H](Cc4ccccc4)[C@H](O)CNCC(C)C)cc13)N(C)S(=O)(=O)CC2`: the figures for the growth inhibition in assay [1] and in assay [4] were 99% (active) and 98% (active), respectively. The inhibition in assay [2] was -1%; in assay [3], -6%. Also, the outcome in assay [5], in assay [6], in assay [7] and in assay [8] was inactive.
On to `C#CCOc1ccc2ccccc2c1CNCCCCCCNCc1c(OCC#C)ccc2ccccc12`, for which the growth inhibition is 98% (active) in assay [1] and 100% (active) in assay [4]. The inhibition in assay [2] was 100% (active); in assay [3] it was -3%. Besides, the result in assay [5], in assay [6], in assay [7] and in assay [8] was inactive.
As to `COCCN1CCC(CN(C)CC(C)(C)c2nc(-c3ccc(Cl)c(O)c3)c(-c3ccncc3)[nH]2)CC1`, the growth inhibition in assay [1] is 10%; in assay [4], 94% (active). Besides, the inhibition is -8% in assay [2] and -2% in assay [3]. The result in assay [5], in assay [6], in assay [7] and in assay [8] was inactive.
Take `O=C(/C=C/c1ccc(Cl)c(Cl)c1)NCCCCCN1CCCC(C(=O)Nc2ccc(Cl)cc2)C1` (stereo not drawn): the growth inhibition is -3% in assay [1] and 98% (active) in assay [4]. The inhibition in assay [2] is 35%; in assay [3], -3%. Moreover, the result in assay [5], in assay [6], in assay [7] and in assay [8] was inactive.
In the case of `CN1CCCN(Cc2ccc(-c3ccc(NC(=O)c4cccc(C#N)c4)cc3)cc2)CC1`, the growth inhibition is 67% (active) in assay [1] and 97% (active) in assay [4]. In addition, the values for the inhibition in assay [2] and in assay [3] were 46% and -8%, respectively. The outcome in assay [5], in assay [6], in assay [7] and in assay [8] was inactive.
With `O=C(/C=C/c1ccc(Cl)cc1)NCCCCCN1CCCC(C(=O)Nc2ccc(F)c(Cl)c2)C1` (stereo not drawn), the figures for the growth inhibition in assay [1] and in assay [4] were 6% and 94% (active), respectively. For the same compound, the inhibition in assay [2] was 27%; in assay [3], 7%. Also, the result in assay [5], in assay [6], in assay [7] and in assay [8] was inactive.
For `CCCCCCN1CCC(CNCc2cccc(Cl)c2)CC1`, the growth inhibition is 13% in assay [1] and 85% (active) in assay [4]. The inhibition in assay [2] is 8%; in assay [3], 1%. In addition, the outcome in assay [5], in assay [6], in assay [7] and in assay [8] was inactive.
Consider `CCN(CC)CCCC(C)Nc1cc(C=Cc2ccc([N+](=O)[O-])cc2)nc2ccc(OC)cc12` (stereo not drawn), for which the growth inhibition in assay [1] and in assay [4] was 100% (active) throughout. In addition, the inhibition in assay [2] is 37%; in assay [3], 4%. For the same compound, the outcome in assay [5], in assay [6], in assay [7] and in assay [8] was inactive.
Turning to `COc1cc2nc(N3CCC(CNC(=O)c4ccc(-c5ccc(Cl)cc5)cc4)CC3)nc(N)c2cc1OC`, the values for the growth inhibition in assay [1] and in assay [4] were 101% (active) and 100% (active), respectively. Moreover, the inhibition in assay [2] was 99% (active); in assay [3], 8%. In addition, the outcome in assay [5], in assay [6], in assay [7] and in assay [8] was inactive.
In the case of `Cc1ccc(F)cc1-c1cc(N2CCCN(C(=O)c3ccc(Br)o3)CC2)ncn1`, the growth inhibition in assay [1] was 91% (active); in assay [4], 94% (active). In addition, the inhibition in assay [2] and in assay [3] was 0% each time. Also, the outcome in assay [5], in assay [6], in assay [7] and in assay [8] was inactive.
`O=C(CCC1CCCC1)N(Cc1ccc(-c2ccc(CNCCc3ccccn3)cc2)cc1)CC1CCCCN1` (stereo not drawn): the growth inhibition was 69% (active) in assay [1] and 95% (active) in assay [4]. Further, the inhibition is 32% in assay [2] and 0% in assay [3]. Besides, the result in assay [5], in assay [6], in assay [7] and in assay [8] was inactive.
For `CC(C)(C)c1cc(C(=O)N2CCC(c3ccccn3)CC2)n(Cc2ccccc2)n1`, the growth inhibition was 90% (active) in assay [1] and 96% (active) in assay [4]. Also, the figures for the inhibition in assay [2] and in assay [3] were 3% and -3%, respectively. For the same compound, the result in assay [5], in assay [6], in assay [7] and in assay [8] was inactive.

Source of the values: PubChem BioAssay.
